A short description of this experiment: qHTS for identification of novel therapeutic agents for treatment of microphthalmiaassociated transcription factor (MiT) renal cell carcinoma (RCC) (AID 1963991). Conditions: CellTiter-Glo, 48 h; for Potency: active = Z-AUC below -0.8 in all three lines; for z-score: stronger effect = lower value. The text has this: PI: Marston Linehan Ph.D.
Urologic Oncology Branch, Center for Cancer Research (CCR)
National Cancer Institute (NCI), National Institute of Health (NIH), Bethesda, Maryland
MiT-Renal Cell Carcinoma (RCC) is characterized by genomic translocations involving microphthalmia-associated transcription factor (MiT) family members TFE3, TFEB, or MITF. MiT-RCC represents a specific subtype of sporadic RCC that is predominantly seen in young patients and can present with heterogeneous histological features making diagnosis challenging. Moreover, the disease biology of this aggressive cancer is poorly understood and there is no accepted standard of care therapy for patients with advanced disease. Tumor-derived cell lines have been established from human TFE3-RCC providing useful models for preclinical studies. TFE3-RCC tumor derived cell lines and their tissues of origin were characterized by IHC and gene expression analyses. An unbiased high-throughput drug screen was performed to identify novel therapeutic agents for treatment of MiT-RCC. Potential therapeutic candidates were validated in in vitro and in vivo preclinical studies. Mechanistic assays were conducted to confirm the on-target effects of drugs. The results of a high-throughput small molecule drug screen utilizing three TFE3-RCC tumor-derived cell lines identified five classes of agents with potential pharmacological efficacy, including inhibitors of phosphoinositide-3-kinase (PI3K) and mechanistic target of rapamycin (mTOR), and several additional agents, including the transcription inhibitor Mithramycin A. Upregulation of the cell surface marker GPNMB, a specific MiT transcriptional target, was confirmed in TFE3-RCC and evaluated as a therapeutic target using the GPNMB-targeted antibody-drug conjugate CDX-011. […] The results of the high-throughput drug screen and validation studies in TFE3-RCC tumor-derived cell lines have provided in vitro and in vivo preclinical data supporting the efficacy of the PI3K/mTOR inhibitor.
SEQUENCE No. (e.g., 1, 2, 3, etc.); […] (e.g., Cells, Incubation, Reagent, etc.); VALUE; DESCRIPTION.
1; Cells; 3 uL; white, solid-bottom Grenier assay plate.
2; Compounds; 23 nL; Kalypsis pin-tool (Wako USA).
3; Incubation; 48 hr; 37 C, 5% CO2, 95% humidity.
4; Reagent; 3 uL; CellTiter-Glo reagent (Promega).
5; Incubation; 15 min; room temperature.
6; Detection; Luminescence; ViewLux plate reader (PerkinElmer).
NOTES (numbers refer to Sequence numbers above)
1. Quantitative high-throughput screening (qHTS) of 1912 pharmacologically defined small molecule compounds was conducted on three TFE3-fusion cell lines bearing three different fusion partners (UOK109, UOK124, UOK145). Briefly, 500 cells in complete growth media were plated into white, solid-bottom, 1536-well tissue culture treated plates (Grenier Cat. 789173-F) using a Multidrop Combi cassette dispenser.
2. Twenty-three nanoliter of 1912 pharmacologically defined small molecule compounds of the NCATS Mechanism Interrogation PlatE (MIPE) version 4.0 were added to each assay plate using a Pintool Dispenser (Wako) equipped with 1536 pin head.
3. Plates were covered with stainless steel gasketed lids and incubated for 48 hours at standard cell culture conditions.
4. Viability was assessed by adding 3uL of CellTiter-Glo detection reagent (Promega).
5. Plates were covered with gasket lids and incubated for 15 minutes at room temperature.
6. Luminescence was measured on a ViewLux plate reader (PerkinElmer). Post-screen data processing used DMSO controls as 100% viability and empty wells as 0% viability and dose response curve fitting was done for all 11 concentrations for each compound.

Setting [1] is: TFE3-RCC UOK109 viability, measured here: UOK109 Z-AUC.
Where [2] appears, read: TFE3-RCC viability, measured here: UOK124 Z-AUC.
The mark [3] stands for this setting: TFE3-RCC viability, measured here: UOK145 Z-AUC.

Here are results for 12 compounds from PubChem BioAssay (NCATS).

Results filed as inconclusive are left out. Active and inactive are the calls of the source.
Potency means the concentration at half of the fitted maximal effect.

Consider `CC[C@]1(O)C[C@H]2CN(CCC3=c4ccccc4=N[C]3[C@@](C(=O)OC)(c3cc4c(cc3OC)N(C)[C@H]3[C@@](O)(C(N)=O)[C@H](O)[C@]5(CC)C=CCN6CC[C@]43[C@@H]65)C2)C1`, for which the Potency (TFE3-RCC UOK109 viability) is 332 nM (active). Further, the z-score is, setting by setting: under setting [1], -0.8; under setting [2], -1.02; under setting [3], -0.904.
Taken in the same sequence, the figures for `CC1(C)CC(=O)c2c(C(F)(F)F)nn(-c3ccc(C(N)=O)c(NC4CCC(O)CC4)c3)c2C1` (stereo not given) were 372 nM (active), -1.31, -0.879 and -1.53.
Taken in the same sequence, the figures for `CO[C@H]1/C=C\O[C@@]2(C)Oc3c(C)c(O)c4c(O)c(c(C=NN5CCN(C6CCCC6)CC5)c(O)c4c3C2=O)NC(=O)C(C)=CC=C[C@H](C)[C@H](O)[C@@H](C)[C@@H](O)[C@@H](C)[C@H](OC(C)=O)[C@H]1C` were 105 nM (active), -1.72, -2.38 and -2.93.
For `C[C@@H]1O[C@@H](O[C@H]2CC[C@@]3(C)[C@H](CC[C@@H]4[C@H]3C[C@@H](O)[C@]3(C)[C@@H](C5=CC(=O)OC5)CC[C@]43O)C2)C[C@H](O)[C@@H]1O[C@H]1C[C@H](O)[C@H](O[C@H]2C[C@H](O)[C@@H](O)[C@@H](C)O2)[C@H](C)O1` (stereo in doubt) the same measures were 215 nM (active), -2.46, -1.68 and -0.987.
In the case of `C[C@]12CCC3=C4CCC(=O)C=C4CC[C@@H]3[C@H]1CC[C@@]2(O)CC#N`, the z-score is 0.693 under setting [1], 0.709 under setting [2] and -0.023 under setting [3].
Turning to `N[C@@H](CC(=O)N1CCn2c(nnc2C(F)(F)F)C1)Cc1cc(F)c(F)cc1F`, the z-score under setting [1] came out at 0.736, the z-score under setting [2] is 0.907 and the z-score under setting [3] came out at 0.666.
For `c1ccc(CNc2nc(N3CCOc4ccccc43)nc3c2CCCC3)cc1` the same measures were 0.901, 0.197 and 0.631.
Taken in the same sequence, the figures for `COc1nc(C)cnc1NS(=O)(=O)c1cccnc1-c1ccc(-c2nnco2)cc1` were 1.22, 0.956 and 0.662.
Turning to `CCOC(=O)[C@H]1O[C@H]1C(=O)N[C@@H](CC(C)C)C(=O)NCCC(C)C`, the z-score runs as follows: under setting [1], 0.719; under setting [2], 0.357; under setting [3], 0.572.
`CC[C@H](C)C(=O)O[C@H]1C[C@H](O)C=C2C=C[C@H](C)[C@H](CC[C@@H](O)C[C@@H](O)CC(=O)O)[C@H]21` yielded a z-score under setting [1] of 0.594, a z-score under setting [2] of 0.809 and a z-score under setting [3] of 0.248.
`O=c1[nH]c(=O)n([C@H]2C[C@@H](O)[C@@H](CO)O2)cc1I`: the z-score is, setting by setting: under setting [1], 0.108; under setting [2], 0.166; under setting [3], 0.313.
For `C[C@@H]1C[C@H]2[C@@H]3CCC4=CC(=O)C=C[C@]4(C)[C@@]3(F)[C@@H](O)C[C@]2(C)[C@@]1(O)C(=O)CO` the same measures were 0.745, 0.108 and -1.45.
